# Bioassay records as filed in PubChem.
# Pf growth 96h = P. falciparum growth inhibition at 96 hours. P. falciparum luciferase reporter growth, 96 h. Potency, µM (highest dose often 28.7 µM), for the others: at the highest dose activity change, negative = inhibition, actives largely listed as inhibitors. actives 6.9% (n = 320,000). AID 504834
#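 Compounds incubated with erythrocytes infected by luciferase-expressing P. falciparum (2% hematocrit, 0.05% parasitemia final) for 96 hours, 37 C in 5% CO2. Growth inhibition scored as decreased luciferase luminescence.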
# AMA1-RON2 inh = inhibitors of Plasmodium falciparum AMA1-RON2 interaction | actives 0.2% (n = 360,000) | AlphaScreen AMA1-biotinylated RON2 peptide binding | Potency, µM (doses to about 58.2 µM), for inactives: at the top dose activity change, negative = inhibition, hits mostly inhibitors | AID 720542;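 note: 0% = vehicle wells and -100% = peptide control; nearly all actives have a fitted effect of over 45% in size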
#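 AMA1 (3D7) with his tag at 25 nM final met compounds first, then biotinylated RON2 peptide at 25 nM; detection used donor plus acceptor beads, 10 µg/mL apiece, read by AlphaScreen after 30 min at room temperature.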
# HCV inhibitor = HCV inhibition; Huh7.5.1 HCVcc-Cre infection, luciferase reporter, 44 h; Potency, µM (doses to about 41.8 µM), for the others: top-dose activity change, negative = inhibition, hits mostly inhibitors; actives 3.4% (n = 340,000); AID 651820
#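 A cell-based infection assay in which seeded cells (1,000 per well) receive test compound after 4 h, are inoculated with HCVcc-Cre at approximately 0.5 moi, and are incubated 44 h before luminescence detection.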
# Pf growth 48h = P. falciparum growth inhibition at 48 hours (one generation); P. falciparum luciferase growth in erythrocytes, 48 h; Potency, µM (series often up to 28.7 µM), for the others: top-dose activity change, negative = inhibition, actives largely listed as inhibitors; actives 5.9% (n = 310,000); AID 504832
#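 Luciferase-expressing P. falciparum in infected erythrocytes (2% hematocrit, 0.1% parasitemia final) in RPMI 1640/0.5% Albumax were exposed to compound for 48 hours at 37 C, 5% CO2; growth read as luminescence.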
# Starred values were filed as active, the others as inactive; ? = inconclusive; . = no result shown; [ ] = dose if it differs, or a comment. This is a sample that favours compounds with a hit; in the whole collection about 11% have one here. Calls come from the whole dose curve; as a rule, active = well fitted curve in the direction sought with a large enough effect; inconclusive = small, poorly fitted or top-dose-only effect, or another doubt; inactive = no such curve, though single readings can be large; an effect the other way counts as inactive or inconclusive. Unless noted, % is set by controls: 0 for no effect and ±100 for the full control effect; potency is the fitted concentration of half-maximal effect.
SMILES,Pf growth 96h,AMA1-RON2 inh,HCV inhibitor,Pf growth 48h
Cc1ccc(S(=O)(=O)NCc2cccc([N+](=O)[O-])c2)cc1,.,-7%,.,.
COc1ccc(NC(=O)CC2CCCC2)cc1S(=O)(=O)N1CCCCC1,?,-11%[11.6 µM],-27%,-7%
S=C(NCC1(c2ccccc2)CCCC1)Nc1ccccc1,?,12%,10µM*,7%[0.00184 µM]
CC(C)(C)c1ccccc1NC(=O)NC1CCN(Cc2c(F)cccc2Cl)CC1,?,16%,10%,7.4µM*
CCOC(=O)c1[nH]c(C)c(C(=O)/C=C/c2ccc(C(=O)O)cc2)c1C,?,0%,-9%,12µM*
O=[N+]([O-])c1ccc(O)c(-c2cc(C(F)(F)F)nc(-c3ccccc3)n2)c1,22%,-2%,1.4µM*,0.37µM*
CCOC(=O)CC(=O)CSc1nc2cc(C)ccc2cc1C,13µM*,58%,?,?
O=C(NCC(c1ccco1)N1CCN(c2ccccc2)CC1)OCc1ccccc1 (stereo not given),4.1µM*,-1%,-6%,?
CN(CC(=O)Nc1ccccc1-c1ccccc1)Cc1ccccc1Cl,?,1%,-28%,?
OCC[C@@H]1C[C@H](O)[C@@H](O)[C@@]2(CCCCO2)O1,.,-8%,25%,.
Cn1c(=O)cc(SCC(=O)NCCC2=CCCCC2)c2ccc(Cl)cc21,15µM*,-1%,8%,-7%
COc1ccc(NC(=O)CSc2nnnn2C)c([N+](=O)[O-])c1,-1%,7%,-4%,23%
CCCc1nc2ccccc2c(C(=O)OCC(=O)NCc2ccc3c(c2)OCO3)c1CC,8.3µM*,6%,?,10µM*
O=C(NCCC(=O)N1CCCCC1)c1ccc(Br)cc1,75%,-4%,16%,76%
COc1cccc(CCc2nnc(CCC(=O)N3CCCC3c3nccs3)o2)c1 (stereo not given),5.9µM*,12%,7%,-3%
CCn1nc(C(=O)Nc2nc3ccc(C)cc3s2)c2ccccc2c1=O,.,3%,32µM*,19%
CC(C)[C@H](NC(=O)c1c(F)cccc1F)C(=O)Nc1cccc(Br)c1,-10%,-13%,-10%,-9%
CCCCCCN1C[C@H](O)[C@@H](n2cc(C3CC3)nn2)C[C@@H]1c1ccccc1,.,0%,.,.
CCN(CC)c1c(C)nc2ccc(C(=O)N3CCN(C(=O)c4ccco4)CC3)cn12,.,15%,.,.
CCCC(=O)Nc1ccc2oc(-c3ccc(OC)c(Br)c3)nc2c1,?,6%,?,?
Cc1cccc(-c2cc(C(=O)N3CCCc4ccccc43)c3ccccc3n2)c1,?,-23%,12%,8.3µM*
O=C(O)CNS(=O)(=O)c1ccc(F)cc1,?,-3%,0%,10%
C#CCNC(=O)C1CCN(c2ccc(S(=O)(=O)N3CCOCC3)cc2Cl)CC1,?,-5%,0%,?
COc1ccc(CN2CCC(CO)(CCOc3ccccc3)CC2)c(OC)c1C,-6%,15%,?,3.7µM*
CCOc1ccccc1/C=C/c1onc(C)c1S(=O)(=O)N1CCC(C(=O)N2CCCCCC2)CC1,?,-12%,?,7.4µM*
SMILES,Pf growth 96h,AMA1-RON2 inh,HCV inhibitor,Pf growth 48h
CC(OC(=O)CNC(=O)c1sc2ccccc2c1Cl)C(=O)NC1(C#N)CCCCC1 (stereo not given),?,-13%[11.6 µM],15%,?
COc1cccc(-c2nc(CS(=O)(=O)CC(=O)NCCc3cc(OC)ccc3OC)c(C)o2)c1,13µM*,-12%,?,-28%
COc1ccc(OC)c(C2(O)CSC(=Nc3cccnc3)N2Cc2ccco2)c1 (stereo not given),4.7µM*,-23%,?,12µM*
O=C(Nc1nnc(Cc2ccccc2F)s1)c1ccccc1Cl,-7%,8%,7%,37%
O=S1(=O)CC(N2CCN(CCO)CC2)CN1Cc1cn(Cc2cccc(C(F)(F)F)c2)nn1 (stereo not given),.,6%,.,.
CC(C)(C)S(=O)N1Cc2cc(C(=O)N[C@@H]3CCN(Cc4ccccc4)C3)nc(-c3cccc(-c4cc5ccccc5o4)c3)c2[C@@H]1CCO (stereo not given in full),.,-27%,.,.
Fc1cnc(Cl)nc1NC1CCCCC1,4.7µM*,9%,7%,24%
NN1C(=O)NC(c2ccccc2)(c2ccccc2)C1=O,-9%,10%,3%,-14%
